ChEMBL document CHEMBL1157539, “Thousands of chemical starting points for antimalarial lead identification” (Nature, 2010)

Experiments:
Assay type in all cases: functional
Plasmodium falciparum [1] = assay: GSK_TCMDC: Inhibition of Plasmodium falciparum 3D7 in whole red blood cells, using parasite LDH activity as an index of growth. Test compounds present at 2uM
Plasmodium falciparum [2] = assay: GSK_TCMDC: Inhibition of Plasmodium falciparum Dd2 in whole red blood cells, using parasite LDH activity as an index of growth. Test compounds present at 2uM
HepG2 = assay: GSK_TCMDC: Percent inhibition of human HepG2 cell line. Test compounds present at 10uM.

CN(Cc1cccc(O)c1)C1CCN(c2cc(NC(=O)c3cccc(F)c3)ccn2)CC1.O=C(O)C(F)(F)F
Inhibition (Plasmodium falciparum [1]): 98%
Inhibition (Plasmodium falciparum [2]): 37%
Inhibition (HepG2): 0%

CCC(C)NC(=O)Nc1ccc(-c2cccc(-c3nc4ccccc4[nH]3)c2)cc1 (stereo not drawn)
Inhibition (Plasmodium falciparum [1]): 94%
Inhibition (Plasmodium falciparum [2]): 37%
Inhibition (HepG2): 41%

CCNc1cc(CC)nc(Nc2ccc(C)cc2)n1
Inhibition (Plasmodium falciparum [1]): 100%
Inhibition (Plasmodium falciparum [2]): 24%
Inhibition (HepG2): 22%

O=C(NCCCCN1CCC(c2ccc3c(c2OCCN2CCCC2)CCCC3)CC1)c1ccc(-c2ccc(C(F)(F)F)cc2)cc1
Inhibition (Plasmodium falciparum [1]): 100%
Inhibition (Plasmodium falciparum [2]): 81%
Inhibition (HepG2): 25%

CCCC(C)Nc1nc(C)cc(N[C@@H](CC(C)C)C(=O)NCc2cccc(F)c2)n1.O=C(O)C(F)(F)F (stereo partly drawn)
Inhibition (Plasmodium falciparum [1]): 96%
Inhibition (Plasmodium falciparum [2]): 63%
Inhibition (HepG2): 1%

c1ccc(-c2cccnn2)cc1
Inhibition (Plasmodium falciparum [1]): 98%
Inhibition (Plasmodium falciparum [2]): 6%
Inhibition (HepG2): 0%

CC(C)(C)c1ccc(NC(=O)c2cccc(CN3CCCN(Cc4ccsc4)CC3)c2)cc1.O=C(O)C(F)(F)F
Inhibition (Plasmodium falciparum [1]): 96%
Inhibition (Plasmodium falciparum [2]): 3%
Inhibition (HepG2): 33%

COc1cccc(C2(c3cccc(OC)c3)N=C(N)N(CCCc3ccccc3)C2=O)c1.O=CO
Inhibition (Plasmodium falciparum [1]): 98%
Inhibition (Plasmodium falciparum [2]): 93%
Inhibition (HepG2): 3%

COc1ccc(O)c(Cc2cnc3nc(N)[nH]c(=O)c3c2C)c1.CS(=O)(=O)O
Inhibition (Plasmodium falciparum [1]): 96%
Inhibition (Plasmodium falciparum [2]): 6%
Inhibition (HepG2): 30%

Nc1nc(N)c2c(n1)CCC(c1ccccc1)C2 (stereo not drawn)
Inhibition (Plasmodium falciparum [1]): 93%
Inhibition (Plasmodium falciparum [2]): 0%
Inhibition (HepG2): 55%

O=C(Nc1cccc(-c2nn3ccccc3c2-c2ccnc(Nc3ccc(NCCCN4CCOCC4)c(F)c3)n2)c1)c1c(F)cccc1F
Inhibition (Plasmodium falciparum [1]): 100%
Inhibition (Plasmodium falciparum [2]): 97%
Inhibition (HepG2): 86%
